Assay outcomes: PubChem, National Center for Advancing Translational Sciences (NCATS)
Sampled rows, rich in hits. Any-hit rate of the full collection: about 18%.
RORg inh – qHTS for inhibitors of ROR gamma transcriptional activity; Drosophila S2 Gal4-RORgamma UAS-luciferase reporter, 20 h; hit rate 5.4% among 310,000; Nuclear receptor ROR-gamma (Mus musculus), P51450; Potency, µM (highest dose often 53.6 µM), inactives show at the highest dose activity change, negative = inhibition, usual class: inhibitors; further: potency means the concentration at half of the fitted maximal effect; nearly all actives have a fitted effect of over 60% in size
Target sequence (P51450 whole entry, looked up, the tested form may be a part): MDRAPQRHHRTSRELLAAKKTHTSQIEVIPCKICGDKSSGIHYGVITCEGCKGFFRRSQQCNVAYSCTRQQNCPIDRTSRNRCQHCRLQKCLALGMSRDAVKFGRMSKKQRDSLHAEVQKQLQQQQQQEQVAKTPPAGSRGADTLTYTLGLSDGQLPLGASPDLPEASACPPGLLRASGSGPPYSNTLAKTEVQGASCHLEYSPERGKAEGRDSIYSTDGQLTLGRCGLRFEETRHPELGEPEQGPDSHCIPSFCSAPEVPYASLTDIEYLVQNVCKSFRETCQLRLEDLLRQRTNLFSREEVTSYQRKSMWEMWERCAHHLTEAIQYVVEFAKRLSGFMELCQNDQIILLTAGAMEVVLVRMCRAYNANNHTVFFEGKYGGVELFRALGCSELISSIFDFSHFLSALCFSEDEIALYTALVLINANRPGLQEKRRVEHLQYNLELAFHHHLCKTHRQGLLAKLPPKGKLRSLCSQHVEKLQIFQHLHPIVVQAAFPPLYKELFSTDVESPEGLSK
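Stably transfected Drosophila Schneider cells are the test system, with ROR gamma fused to Gal4 and luciferase under UAS control; luminescence is read after 20 hr of 700 uM copper sulfate induction at ambient temperature.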
LDHA inh – qHTS assay for inhibitors of human lactate dehydrogenase; L-lactate dehydrogenase A chain (Homo sapiens), P00338; purified LDHA, NADH/diaphorase-resazurin fluorescence; stronger effect = lower value; activity change, % (values are at about 110 or 230 µM); hit rate 0.15% among 480,000; AID 1347041, 2019; in the data active means activity change below about -30%; inconclusive means mostly about -25% to -30%;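 further: plate controls were DMSO wells for no effect and wells without enzyme for full effect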
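Resorufin fluorescence (ex540/em590), read at 0 and 20 min after diaphorase/resazurin addition, reports the NADH left after a 5 min room-temperature reaction of 2 nM human LDH5 with 0.06 mM NADH and 0.2 mM pyruvate.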
DT40 TDP1 CPT – qHTS for Inhibitors of human tyrosyl-DNA phosphodiesterase 1 (TDP1): qHTS in cells in presence of CPT | chicken DT40 Tdp1-/-;hTDP1 cells + 20 nM CPT, ATP luminescence, 48 h | hit rate 12% among 420,000 | AID 686979, 2013 | Potency, µM (titrated, usually from 46.2 µM), for the others: at the highest dose activity change, negative = growth inhibition, most hits filed as inhibitors; further: potency means the concentration at half of the fitted maximal effect; nearly all actives have a fitted effect of over 55% in size
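Cell growth measured by CellTiter-Glo luminescence after a minimum 48 h, 37 C compound exposure with 20 nM CPT in Tdp1-knockout DT40 cells stably expressing hTDP1, seeded 400/well; qHTS titration format.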
TDP1 cell noCPT – qHTS for Inhibitors of human tyrosyl-DNA phosphodiesterase 1 (TDP1): qHTS in cells in absence of CPT | hit rate 15% among 420,000 | Potency, µM (highest dose often 46.2 µM), for inactives: at the top dose activity change, negative = growth inhibition, most hits filed as inhibitors | DT40 Tdp1-/- hTDP1 cells, no CPT, ATP luminescence, 48 h | AID 686978, 2013; further: potency means the concentration at half of the fitted maximal effect; nearly all actives have a fitted effect of over 55% in size
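Chicken DT40 Tdp1-/- cells stably complemented with human TDP1 were seeded at 400 cells/well with DMSO in place of 20 nM camptothecin. After compound pinning, cells grew at least 48 hr at 37 °C; viability read by CellTiter-Glo luminescence.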
Gal4-VP16 FLuc – VP16 counterscreen qHTS for inhibitors of ROR gamma transcriptional activity | Drosophila S2 Gal4-VP16 UAS-luciferase, luminescence, 20 h | Potency, µM (doses to about 53.6 µM), without a hit: top-dose activity, negative = inhibition, usual class: inhibitors | hit rate 3.5% among 310,000;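 further: Gal4-VP16 expression switched on by copper sulfate through the metallothionein promoter; potency means the concentration at half of the fitted maximal effect; nearly all actives have a fitted effect of over 50% in size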
IL1B secr inh – qHTS for Inhibitors of Inflammasome Signaling: IL-1-beta AlphaLISA Primary Screen. THP-1 LPS/ATP IL-1B secretion, AlphaLISA, 16 h; stronger effect = lower value. activity change, % at 57.5 µM. hit rate 4.7% among 360,000; in the data active means activity change below about -50%; inconclusive means mostly about -30% to -49%
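Secreted IL-1B measured by AlphaLISA bead assay after 16 h compound exposure of THP-1 cells; compounds (final up to 57.5 uM) added 1 h before LPS (250 ng/mL) and ATP (1.25 mM) stimulation; lower signal means less secretion.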
Starred values were filed as active, the others as inactive; ? = inconclusive; . = no result given; [ ] = another dose, or the depositor's remark. Unless noted, the call rests on the fitted dose curve; in most records, active means well fitted curve in the direction sought with a large enough effect; inconclusive means small, poorly fitted or top-dose-only effect, or another doubt; inactive means no such curve, though single readings can be large; an effect the other way counts as inactive or inconclusive. Unless noted, on the % scale 0 is the no-effect control and ±100 the full control effect.

SMILES | RORg inh | LDHA inh | DT40 TDP1 CPT | TDP1 cell noCPT | Gal4-VP16 FLuc | IL1B secr inh
COc1cccc(-c2nc(NCCN3CCOCC3)c3ccccc3n2)c1 | 10% | . | ? | ? | 5% | .
Cc1ccc(C(=O)CSc2nc(C)cc(C)c2C(N)=O)cc1 | -25% | 0 | ? | ? | ? | -52*
O=C(OCc1cccc2ccccc12)c1cnccn1 | . | 13 | . | . | . | .
COc1ccc(C(=O)Nc2ccc(N3CCN(C)CC3)cc2)cc1[N+](=O)[O-] | 1% | 1 | 2% | -1% | 3% | -7
O=C(c1cccc(Cl)c1)N1CCC2CC1c1cc(N3CCOCC3)ccc12 (stereo not drawn) | . | -6 | ? | ? | . | 12
Cc1ccc(-c2ccc(CN3C(CC(C)C)C(=O)N(Cc4cn(CCC5OCCO5)nn4)CCS3(=O)=O)cc2)cc1 (stereo not drawn) | . | -1 | 15µM* | 13µM* | . | -21
COc1ccc(CCN2CN=C(NS(=O)(=O)c3ccc(F)cc3)NC2)cc1 | . | 0 | . | . | . | .
COc1cccc(N=Nc2ccc(O)c3ncccc23)c1 | 0.32µM* | 11 | 2.6µM* | 2.6µM* | -94% | 14
CC(=O)Nc1cc(-c2ccccc2)cn2c(-c3cccc(C(C)=O)c3)cnc12 | . | 9 | 15µM* | 10µM* | . | -3
CCC(=O)NC(=S)Nc1cccc(Cl)c1N1CCCCC1 | 4.5µM* | -8 | 11µM* | 11µM* | 5µM* | 52
CC/C=C/C(=O)N1CC2(CC(c3cccc(NC(=O)CC(c4ccccc4)c4ccccc4)c3)=NO2)C[C@@H]1C(N)=O (stereo partly drawn) | 19% | 2 | -86% | 16µM* | 3% | ?
CCC(Oc1ccccc1F)C(=O)Nc1ccccc1Cl (stereo not drawn) | . | -1 | . | . | . | .
CCC(=O)N1CCc2cc(S(=O)(=O)CCC(=O)NCc3ccc(F)cc3)ccc21 | . | -7 | 6.5µM* | 3.3µM* | . | .
COc1ccc2c(c1)CC/C(=C\c1ccccc1Br)C2=O | . | -1 | . | . | . | .
CCCC(=O)NC1CCN(Cc2nnnn2-c2ccccc2)CC1 | . | -8 | . | . | . | .
CCc1nc2c(OCc3ccc(Cl)cc3Cl)cccn2c1N(C)C(=O)c1ccccc1F | . | -5 | ? | ? | . | -27
Cc1cccc(N2NC3(CCCCC3)NC2=S)c1C | . | 13 | . | . | . | .
CC(C)Cn1c(SCC(=O)NCc2ccc(Cl)cc2)nnc1-c1cccc(S(=O)(=O)N2CCOCC2)c1 | 26% | 0 | ? | 21µM* | -18% | -1
COc1ccc(-c2nnc(CSc3nc4ccccc4c(=O)n3C)o2)cc1OC | 0% | -5 | 15µM* | 21µM* | 7% | -11
COc1ccc(CCN2C(=O)N(c3ccc(F)cc3)C(=O)C2CC(=O)Nc2ccccc2)cc1 (stereo not drawn) | . | -3 | ? | ? | . | .
CN(c1ccccc1)c1ccc(/C=N/Nc2ccc(S(N)(=O)=O)cc2[N+](=O)[O-])cc1 | . | -1 | . | . | . | .
Cc1ccc(-c2cc(C(=O)N3CCCc4ccccc43)c3ccccc3n2)cc1 | 36% | -6 | ? | 23µM* | 2% | -10
CC(C)(C)c1ccc(OCC(=O)Nc2ccncc2)c(Br)c1 | ? | 4 | 8.2µM* | 7.3µM* | ? | 39
O=C(Nc1ccc(Cl)c(Cl)c1)Nc1nc(-c2ccccc2)cs1 | 39% | -11 | 12µM* | 13µM* | ? | -18
CCn1c(=O)c2c(nc3n2CCCN3CCc2ccc(OC)c(OC)c2)n(C)c1=O | 11% | 1 | -24% | ? | -11% | 4
SMILES | RORg inh | LDHA inh | DT40 TDP1 CPT | TDP1 cell noCPT | Gal4-VP16 FLuc | IL1B secr inh
CCn1c(COc2cccc(C)c2)nnc1SCC(=O)NC1CCCC1 | 19% | -7 | ? | ? | -1% | 12
Cc1ccc(C(=O)CC(=O)c2ccc(C)cc2C)c(C)c1 | . | -3 | . | . | . | .
O=C(CSc1nnc(COc2ccc(Cl)cc2)o1)N1c2ccccc2CCc2ccccc21 | ? | -6 | ? | 15µM* | -4% | ?
Cc1c(Cl)cccc1Nc1nn2c(=O)c3ccc(C(=O)NCCC4=CCCCC4)cc3nc2s1 | . | -3 | ? | 4.6µM* | . | .
Cc1nn(C)c(C)c1/C=C(/C(=O)C(C)(C)C)n1cncn1 | -12% | -4 | ? | 23µM* | -10% | -57*
CCCOC(=O)Nc1ccccc1N=C1CCC/C1=C/c1ccccc1 | . | 2 | . | . | . | .
CCC(C)C(=O)N(Cc1ccccn1)C1CC1 (stereo not drawn) | . | 1 | . | . | . | .
Cc1ccc(C)c(N2CCN(C(=O)CCn3c(=O)c4cccn4c4cccnc43)CC2)c1 | . | -10 | ? | 21µM* | . | .
COCCn1c(SC(C)C(=O)Nc2ncc(Cl)cc2Cl)nc2ccccc21 (stereo not drawn) | -36% | -5 | ? | -23% | 3% | -14
O=C(c1cnn2c(C(F)F)cc(-c3ccccc3)nc12)N1CCc2ccccc21 | 11% | -4 | 18µM* | ? | 8% | 51
COc1ccccc1OCC(=O)Nc1ccc(NC(=O)COc2ccccc2OC)cc1 | 10% | -5 | -29% | -8% | -3% | 23
COc1ccc(NC(=O)c2c(NCc3cccc(F)c3)sc3c2CCCC3)c(OC)c1 | . | 5 | ? | ? | . | .
Cc1cc(C)n(-c2nnc3n2N=C(c2ccccc2)CS3)n1 | 0% | -7 | -5% | -1% | -10% | 26
O=C(NCc1ccccc1Cl)C1CCCN(C(=O)Nc2ccc(F)cc2)C1 (stereo not drawn) | 37% | -9 | ? | -29% | -10% | -10
OC(COc1ccc2c(c1)CCC2)CN1CCN(c2ccccc2F)CC1 (stereo not drawn) | 29% | -1 | -10% | -9% | -12% | -53*
CC(=O)Nc1sc(N/N=C\c2ccccc2Cl)nc1-c1cccs1 | -2% | -2 | 16µM* | 18µM* | -23% | -3
O=C(O)CSCc1nc2ccccc2[nH]1 | -12% | -1 | 7% | -3% | -3% | 18
CCN(CC)S(=O)(=O)N1CCC(C(=O)NCc2ccc(C)cc2)CC1 | 26% | -9 | -8% | -15% | -9% | -5
COc1ccc(S(=O)(=O)N2CCc3ccccc32)cc1C(=O)NCCc1ccc(S(N)(=O)=O)cc1 | . | -9 | -1% | 1% | . | -12
O=C(O)CNCc1ccccc1 | . | 0 | . | . | . | .
O=C(CCCCCn1c(=S)[nH]c2cc3c(cc2c1=O)OCO3)N1CCN(Cc2ccccc2)CC1 | -5%[0.365 µM] | -10 | 9.2µM* | -29% | . | 30
CC(C)(C)OC(=O)N1CCC(c2c(C(=O)N3CCCCC3)cnn2-c2ccccc2Cl)CC1 | . | -2 | 18µM* | ? | . | .
CCN(CC)c1ccc2cc(-c3nc(-c4cccs4)no3)c(=O)oc2c1 | . | -11 | ? | ? | . | .
Cn1c(=O)c2c(nc(N3CCOCC3)n2Cc2ccccc2)n(C)c1=O | . | -1 | ? | 26µM* | . | .
COc1ccc(S(=O)(=O)NCC(c2ccco2)N2CCN(c3ccc(F)cc3)CC2)cc1C (stereo not drawn) | . | -1 | 16µM* | 23µM* | . | .
